Results on ten compounds are retold here after PubChem BioAssay (NCI).

The panel holds about 83,000 compounds, 20% with a hit somewhere; the sample as a whole holds those more often.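 Note: values are percent growth. 100 is the growth of untreated cells, values between 100 and 0 indicate rising inhibition; between -100 and 0 indicates cell death.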 Values without a mark were called inactive. Active and inactive are the calls of the source. Rule for the calls: active = growth percent below 10; inactive = the rest.

Among the test systems are OVCAR-8 ovarian; OVCAR-5 ovarian; OVCAR-4 ovarian; SK-OV-3 ovarian; IGROV1 ovarian; OVCAR-3 ovarian; HS 578T breast; NCI/ADR-RES ovarian; T-47D breast; BT-549 breast; MDA-MB-435 melanoma; SW-620 colon; MCF7 breast; HCT-116 colon; HCC-2998 colon; KM12 colon; RPMI-8226 leukemia.
What all share (assay): NCI-60 one-dose screen, 48 h (100 = growth as untreated, 0 = no growth, -100 = all killed)
Common to all, as to details: 10 µM unless noted

Turning to `CCOc1cc(-c2ccc[nH]2)[nH]c1/C=C1\N=C(C)C(C(=O)OC)=C1C`, the growth in the experiment with OVCAR-8 ovarian is -45.8% (active); in the experiment on OVCAR-5 ovarian, -67.6% (active); in the experiment with OVCAR-4 ovarian, -38.6% (active); in the experiment with SK-OV-3 ovarian it was -63.7% (active); in the experiment on IGROV1 ovarian, -45% (active); in the experiment on OVCAR-3 ovarian, -89.2% (active). Moreover, the growth with HS 578T breast was -23.3% (active); in the experiment on NCI/ADR-RES ovarian, -58.7% (active); with T-47D breast it was -63.8% (active); with BT-549 breast, -43.3% (active); with MDA-MB-435 melanoma, -70.8% (active); in the experiment with SW-620 colon it was -72.9% (active). The growth with MCF7 breast was -91.3% (active); with HCT-116 colon, -60.2% (active); in the experiment on HCC-2998 colon it was -87% (active); in the experiment with KM12 colon it was -85.3% (active).

In the case of `CCCCCCCCCCC[C@@H](C[C@H]1OC(=O)[C@H]1CCCCCC)OC(=O)[C@@H](CC(C)C)NC=O`, the growth in the experiment with RPMI-8226 leukemia is 0.857% (active); with OVCAR-5 ovarian, 94.4%; with SK-OV-3 ovarian it was 88.1%; in the experiment with IGROV1 ovarian it was 60.3%; with OVCAR-3 ovarian, 69%; in the experiment with HS 578T breast, 53.6%. In addition, the growth in the experiment with NCI/ADR-RES ovarian is 37.5%; in the experiment with T-47D breast, 76.5%; in the experiment with BT-549 breast, 31.6%; with MDA-MB-435 melanoma, 69%; with SW-620 colon, 77.6%; with HCT-116 colon, 34%. The growth was 55.1% in the experiment on HCC-2998 colon and 53% in the experiment on KM12 colon.

Take `Clc1cc(Cl)c(OCC#CI)cc1Cl`: the growth in the experiment with OVCAR-8 ovarian was 72.1%; with OVCAR-5 ovarian, 101%; in the experiment with OVCAR-4 ovarian, 80%; in the experiment with SK-OV-3 ovarian, 102%; with IGROV1 ovarian it was 45.3%; with OVCAR-3 ovarian, -61.5% (active). In addition, the growth with HS 578T breast was 103%; in the experiment on NCI/ADR-RES ovarian, 83.6%; in the experiment on T-47D breast it was 1.86% (active); in the experiment with BT-549 breast it was 135%; with MDA-MB-435 melanoma it was 55.5%; in the experiment on SW-620 colon, -65.9% (active). Moreover, the growth with MCF7 breast was 9.27% (active); with HCT-116 colon, -71.6% (active); with HCC-2998 colon it was 109%; in the experiment on KM12 colon, 82.1%.

As for `CC[C@@H]1OC(=O)[C@H](C)[C@@H](O[C@H]2C[C@@](C)(OC)[C@@H](O)[C@H](C)O2)[C@H](C)[C@@H](O[C@@H]2O[C@H](C)C[C@H](N(C)C)[C@H]2O)[C@](C)(O)C[C@@H](C)[C@@H]2N[C@@H](COCCOC)O[C@H]([C@H]2C)[C@]1(C)O`, the growth with RPMI-8226 leukemia was 88.8%; in the experiment with OVCAR-5 ovarian, 105%; in the experiment with OVCAR-4 ovarian, 106%; in the experiment on SK-OV-3 ovarian, 109%; in the experiment with IGROV1 ovarian, 108%; in the experiment on OVCAR-3 ovarian, 124%. For the same compound, the growth in the experiment on HS 578T breast was 115%; with NCI/ADR-RES ovarian, 101%; in the experiment with BT-549 breast it was 92.2%; in the experiment with MDA-MB-435 melanoma, 106%; in the experiment on SW-620 colon, 111%; in the experiment with HCT-116 colon, 85.6%. Moreover, the growth in the experiment on HCC-2998 colon is 98.9%; with KM12 colon it was 126%.

On to `ClC1=C(Cl)C(Cl)=C(Cl)C1=Cc1ccc(Cl)cc1`, for which the growth in the experiment on RPMI-8226 leukemia was -43.2% (active); in the experiment with OVCAR-5 ovarian, 71.9%; with OVCAR-4 ovarian it was 75.4%; with SK-OV-3 ovarian, 95.5%; in the experiment on OVCAR-3 ovarian, -96.8% (active); in the experiment with HS 578T breast it was -12.2% (active). Further, the growth with NCI/ADR-RES ovarian is -47.5% (active); with T-47D breast, 25.3%; in the experiment on BT-549 breast, -38.9% (active); in the experiment on MDA-MB-435 melanoma it was -42.3% (active); in the experiment with SW-620 colon it was -83.9% (active); in the experiment on MCF7 breast it was 25%. Moreover, the figures for the growth with HCT-116 colon, in the experiment on HCC-2998 colon and in the experiment with KM12 colon were -84.1% (active), 30.9% and -69.6% (active), respectively.

Consider `Cn1cc(-c2csc(-c3c[nH]c4ncccc34)n2)c2cc(F)cnc21`, for which the growth with RPMI-8226 leukemia is 70.3%; in the experiment on OVCAR-5 ovarian, 87.1%; in the experiment with OVCAR-4 ovarian it was 62.4%; in the experiment with SK-OV-3 ovarian it was 81.8%; in the experiment on IGROV1 ovarian, 66.5%; with OVCAR-3 ovarian it was 87.8%. Further, the growth in the experiment with NCI/ADR-RES ovarian is 63%; with T-47D breast, 43.7%; in the experiment on BT-549 breast it was 74.1%; in the experiment on MDA-MB-435 melanoma it was 20%; in the experiment on SW-620 colon it was 81.3%; in the experiment on MCF7 breast it was 56.8%. The figures for the growth with HCC-2998 colon and in the experiment with KM12 colon were 62.2% and 49.4%, respectively.

On to `CN1C(=O)/C(=C/c2nc(-c3cccc(F)c3)n3ccccc23)c2ccccc21`, for which the growth is 34.9% in the experiment with OVCAR-8 ovarian; 100% with OVCAR-5 ovarian; 41.9% in the experiment with OVCAR-4 ovarian; 66.6% with SK-OV-3 ovarian; 7.47% (active) in the experiment with IGROV1 ovarian; 60.6% in the experiment on OVCAR-3 ovarian. In addition, the growth in the experiment on HS 578T breast was 33%; in the experiment with NCI/ADR-RES ovarian, 66.4%; in the experiment on T-47D breast it was 50.1%; with BT-549 breast, 90.9%; in the experiment with MDA-MB-435 melanoma, 93.6%; in the experiment with SW-620 colon, 84.6%. The growth was 44.3% in the experiment with MCF7 breast, 44.5% with HCT-116 colon, 99.4% in the experiment with HCC-2998 colon and 94.1% in the experiment with KM12 colon.

Turning to `CCCCCCCC/C=C/CCCCCCCC1=NC(C)(C)CN1CCO`, the growth is 45% in the experiment on OVCAR-8 ovarian; 87.3% in the experiment on OVCAR-5 ovarian; 52.3% in the experiment on OVCAR-4 ovarian; 78.6% in the experiment on SK-OV-3 ovarian; -40.5% (active) in the experiment with IGROV1 ovarian; 32.8% with OVCAR-3 ovarian. Moreover, the growth with HS 578T breast was 35.1%; in the experiment with NCI/ADR-RES ovarian, 77.3%; in the experiment on T-47D breast it was 0.508% (active); in the experiment with BT-549 breast, 78.1%; with MDA-MB-435 melanoma, -31.9% (active); in the experiment with SW-620 colon, -66.3% (active). For the same compound, the growth in the experiment with MCF7 breast is -55.5% (active); with HCT-116 colon, -68% (active); in the experiment on HCC-2998 colon it was -86.6% (active); in the experiment with KM12 colon, -68.5% (active).

As for `O=C(Nc1cccc(-n2cc(-c3ccncc3)c(-c3ccc(O)c(Cl)c3)n2)c1)Nc1ccc(Cl)c(C(F)(F)F)c1`, the growth is -44.7% (active) in the experiment with OVCAR-8 ovarian; 39.4% in the experiment on OVCAR-5 ovarian; -5.46% (active) in the experiment with OVCAR-4 ovarian; 4.82% (active) in the experiment on SK-OV-3 ovarian; -20.9% (active) with IGROV1 ovarian; -21.1% (active) in the experiment on OVCAR-3 ovarian. Moreover, the growth is -0.107% (active) with HS 578T breast; 11.3% in the experiment on NCI/ADR-RES ovarian; -10% (active) in the experiment with T-47D breast; -12.6% (active) in the experiment with BT-549 breast; -61.6% (active) in the experiment on MDA-MB-435 melanoma; 8.96% (active) in the experiment on SW-620 colon. For the same compound, the growth is -7.24% (active) with MCF7 breast, -8.62% (active) in the experiment with HCT-116 colon, 14.7% with HCC-2998 colon and -25.2% (active) in the experiment on KM12 colon.

Turning to `CC1=C(C(=O)Nc2ccccc2)C(c2ccc3c(c2)OCCO3)NC(=O)N1` (stereo not drawn), the growth in the experiment with OVCAR-8 ovarian was 102%; with OVCAR-5 ovarian, 102%; in the experiment with OVCAR-4 ovarian, 106%; in the experiment with SK-OV-3 ovarian, 101%; in the experiment on IGROV1 ovarian, 104%; with OVCAR-3 ovarian, 106%. Further, the growth in the experiment with HS 578T breast was 101%; in the experiment on NCI/ADR-RES ovarian, 101%; with T-47D breast, 101%; in the experiment on BT-549 breast, 95.9%; in the experiment with MDA-MB-435 melanoma, 102%; in the experiment with SW-620 colon, 105%. In addition, the growth with MCF7 breast was 94.7%; in the experiment on HCT-116 colon it was 97.6%; in the experiment with HCC-2998 colon it was 103%; in the experiment with KM12 colon, 100%.
